The full list was thinned out, with hits kept by preference.
VACV E9 pol inh: vaccinia E9 polymerase processive synthesis inhibitors, primary screen, biochemical, absorbance | Vaccinia virus DNA polymerase (E9) processive complex | in vitro processive DNA synthesis, absorbance read-out; active compounds read low | normalized absorbance, % (concentration not given with the values) | 0.94% of 46,000 active | AID 493162, 2011; in the data active means normalized absorbance mostly below about 85%, no sharp cut-off; inactive means mostly above about 86%
Of the large screens only hits and unclear results are named; the others gave an inactive call; ! = not confirmed by another sample.

COC(=O)CNC(=O)c1cc2c(=O)[nH]c3ccccc3c2s1	none
COC(C(=O)Nc1ccc(Cl)cn1)c1ccccc1 (configuration not stated)	none
CCCc1cc(=O)n2c3c(sc2n1)C(=O)N(Cc1ccccc1)C3=O	none
c1ccc(CN2CN=C(Nc3nc4ccccc4o3)NC2)cc1	none
O=C1COc2cc(S(=O)(=O)N3CCCCCC3)ccc2N1	none
O=C(O)c1ccc(S(=O)(=O)N(Cc2ccco2)CC2CCCO2)cc1 (configuration not stated)	none
Oc1c(Cl)cc(Cl)cc1/C=N/c1ccnn1-c1ccccc1	none
CC(C)CCNC(=O)c1ccc2c(=O)n3c(nc2c1)CCCCC3	none
CCOc1ccc(N2C(=O)/C(=C/c3cccs3)C(=O)N(c3ccccc3)C2=S)cc1	none
N#CC(Sc1nc(-c2cccs2)cc(-c2ccccc2)c1C(=O)O)c1ccc(Cl)cc1 (configuration not stated)	none
COC(=O)Cn1cnc2sc(-c3ccccc3)cc2c1=O	none
O=C1OCCC1Sc1cccc2cccnc12 (configuration not stated)	none
COc1ccc2c(c1)[C@@]1(C)CCC[C@](C)(CO)C1CC2 (some centres not stated)	none
c1cc(N2CCOCC2)ccc1NC1=NCCS1	none
Cc1ccc(-c2cnnn2-c2ccc(C(=O)COC(=O)c3ccccc3F)cc2)cc1	none
CCn1c(=O)c2cc(C(=O)NCCCN3CCCCCC3)sc2c2ccccc21	none
Cn1ncc(Br)c1NC(=O)CN1CCCCC1	none
N#Cc1c(/N=C/c2ccc(F)c(F)c2)sc2c1CCC2	none
Cc1ccc2nc(NC(=O)C(F)(F)F)sc2c1	none
O=C(CCCC(=O)c1ccccc1)Nc1ncn[nH]1	VACV E9 pol inh 72.6
O=C(NCCCN1CCCC1)c1cc2c(Cl)nc3ccccc3c2s1	VACV E9 pol inh 33
CCOc1ccc(N2CCc3c2nc2ccc(Br)cc2c3N)cc1	none
CCc1ccc2oc(-c3ccccc3)cc(=NCc3cccnc3)c2c1	VACV E9 pol inh 80
COc1ccc(Nc2ccnc3ccccc23)cc1	none
CC1=CC(C(C#N)C#N)C=C(c2ccccc2)O1 (configuration not stated)	none
Cc1cccc(Nc2cc(C)nc3ccccc23)c1	VACV E9 pol inh 76.9
CC(C)(C)N1CC(OC(=O)CCC(=O)O)C1	none
Nc1cccc(NC(=O)CCC(=O)O)c1	VACV E9 pol inh 72
CCOC(=O)/C=C1\NC(c2ccccc2)=C(c2ccccc2)C1=O	none
O=C(c1cnoc1)c1cc(Cl)cc(Cl)c1O	none
CCc1ccc2c(c1)c1nc3ccccc3nc1n2CC	none
Cc1ccc(/C=C2\N=C(c3ccccc3)OC2=O)o1	none
CNC(=O)CCC(=O)N1CCOc2ccc(C)cc21	none
Oc1ccc(N=c2cc(-c3ccccc3)oc3ccc(Cl)cc23)cc1	none
CC(C)(C)OC(=O)N1CCN(S(=O)(=O)c2ccc(-n3cnnn3)cc2)CC1	none
COc1cccc2c(=O)n(CC(N)=O)ccc12	none
Oc1c(Cl)cc(Cl)cc1C(O)(C(F)(F)F)C(F)(F)F	VACV E9 pol inh 83.7
CS(=O)(=O)c1ccc(Cl)c(Cl)c1	none
CC1CC(OCC(O)CN2CCN(c3cccc(C(F)(F)F)c3)CC2)CC(C)(C)C1 (configuration not stated)	none
COc1ccc(C=Nc2ccc(C(N)=O)cc2)cc1	none
N#Cc1ccc(COC(=O)COc2ccccc2)cc1	none
CCOC(=O)CCc1n[nH]c(=O)[nH]c1=O	none
O=C(O)c1cccc(-c2ccc(/C=C3/SC(=O)N(c4ccccc4)C3=O)o2)c1	none
CC(C)n1c(NCc2ccccc2)nc2ccccc21	none
O=c1c2ccccc2nc(SCc2ccccc2F)n1CCc1ccccc1	none
O=c1c2c(nc3[nH]ncn13)CCN(Cc1ccccc1)C2	none
CC(=O)N[C@@H](CC(C)C)C(=O)N[C@@H](CC(C)C)C(=O)N[C@H](C=O)CCCN=C(N)N	none
O=C(CC1(O)OC(c2ccc(Cl)cc2)=CC1=O)c1ccc(Cl)cc1 (configuration not stated)	none
COc1ccc(-c2nc(SCc3ccccc3C#N)[nH]c(=O)c2C#N)cc1	none
CCCCN1CCc2c1nc1ccc(Br)cc1c2N	VACV E9 pol inh 87
NC(CSCc1ccccc1Cl)C(=O)O (configuration not stated)	none
CN(C)CCNC(=O)c1cc2c(s1)-c1ccc(Cl)cc1SC2	VACV E9 pol inh 55
CCCN(CCC)S(=O)(=O)c1ccc(C(=O)Nc2ccccc2)cc1	none
COc1ccc2[nH]c3nc(=S)[nH]nc3c2c1	none
CN(C(=O)c1ccc(F)cc1)C1CCS(=O)(=O)C1 (configuration not stated)	none
NC(N)=NC(=O)c1nc(Cl)c(N)nc1N	VACV E9 pol inh 63!
Cc1ccc(-c2[nH]c(-c3ccc(F)cc3)nc2SCC(=O)NCC2CCCO2)cc1 (configuration not stated)	none
COC(=O)c1ccc(-c2nc(-c3ccccc3)cs2)cc1	none
CCN1/C(=C/c2scc[n+]2C)C=C(C)c2cc(OC)c3ccccc3c21	VACV E9 pol inh 27
Cc1sc(=[N+]2CCCCC2)sc1SCC(=O)O	none
O=Nc1c(-c2c(O)[nH]c3ccccc23)[nH]c2ccccc12	VACV E9 pol inh 83
Cc1ccc(NC(=O)c2ccc(Oc3ccc(C(=O)Nc4ccc(C)cc4)cc3)cc2)cc1	none
COc1ccc2c(=O)c(-c3ccc4c(c3)OCCO4)coc2c1	none
Cc1c(O)ccc(-c2n[nH]c(C(F)(F)F)c2Oc2ccccc2)c1O	none
CCC(=O)Nc1nnc(SCc2cccc(F)c2)s1	none
Nc1c(C(=O)Nc2ccc(Cl)cc2)oc2ccccc12	none
CC(Nc1ccccc1)C(=O)Nc1cc(C(F)(F)F)ccc1Cl (configuration not stated)	none
O=C(NC1CCCCC1)c1cc2c(=O)[nH]c3ccccc3c2s1	none
COc1ccc2c(OC)ccc3c2c1C=CC3=O	VACV E9 pol inh 56.2
N#Cc1ccc(CSc2ccc(Cl)cc2)cc1	none
Cc1ccc(CSc2nc3ccccc3c(=O)n2Cc2ccccc2)cc1	none
O=C1CCCN1c1ncccn1	none
CCSc1nc2ccccc2n1CC(=O)O	none
CCn1c2ccccc2c2nc3ccccc3nc21	VACV E9 pol inh 90.3
Nc1nnc(CCN2C(=O)S/C(=C/c3ccccc3)C2=O)s1	none
CC1(C)CC(=O)C2=C(C1)OC(N)=C(C#N)C21C(=O)N(CCc2ccccc2)c2ccccc21 (configuration not stated)	none
COC(=O)C(Cc1cc(Cl)ccc1Cl)SC#N (configuration not stated)	none
CN=C1c2c(C)c3cc(OC)ccc3n2CCN1C	VACV E9 pol inh 49.5
Cc1csc(NC(=O)c2ccccc2C(=O)O)c1-c1nc2ccccc2s1	VACV E9 pol inh 71.7
Oc1ccc(Nc2nc(N3CCOCC3)c3ccccc3n2)cc1	none
CCOC(=O)c1ccc2c(c1)c(C)c(C)n2Cc1ccccc1	none
OC(CNCc1ccccc1)Cn1c2ccc(Cl)cc2c2cc(Cl)ccc21 (configuration not stated)	none
COc1ccc(-c2n[nH]c(C(F)(F)F)c2-c2cnn(-c3ccccc3)c2)c(O)c1C	none
CC(C)Nc1ccc(Nc2ccccc2)cc1	none
CC(C)Nc1ccc(Nc2ccnc3cc4ccccc4cc23)cc1	VACV E9 pol inh 10.4
CN(C)CC(O)Cn1c2ccc(Br)cc2c2cc(Br)ccc21 (configuration not stated)	VACV E9 pol inh 27
CCCSc1nnc(NC(=O)C23CC4CC(CC(C4)C2)C3)s1	none
CN1CN=C(SCc2ccc(Cl)c(Cl)c2)NC1	none
COc1ccc(-c2cc(-c3ccc(Cl)c(Cl)c3)nc(N)c2C#N)cc1OC	none
O=C1S/C(=C\c2ccc3c(c2)OCO3)C(=O)N1Cc1ccccc1F	none
O=C(Nc1ccc(Cl)cc1)C1=Cc2ccccc2OC1	VACV E9 pol inh 64.6
NCCNC(=O)Cc1ccc(O)cc1	none
CC1CCCN(C(=O)COC(=O)c2cccc(Cl)c2)C1 (configuration not stated)	none
O=C(O)c1ccc(N2N=C(C(F)(F)F)/C(=C/c3ccc(OC(=O)c4cccs4)cc3)C2=O)cc1	VACV E9 pol inh 23.3

Screening data deposited in PubChem BioAssay by ICCB-Longwood Screening Facility, Harvard Medical School.
